37 compounds from the supplement of paper PMC12067926 can be followed below.

Molecules are shown by their SMILES. A number with no mark means an inactive call.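 Rule for the calls: active = growth AUC significantly below the DMSO wells by Dunnett test; inactive = the rest.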

The subject of one experiment is Prolinoborus 1 (Prolinoborus fasciculus). Description: relative growth (AUC of 72 h growth curve relative to DMSO control, dAUC) (ratio); higher = more growth (less inhibition), active = hit call of the paper. Conditions: 20 µM. The method in brief: (§1)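 Whole sediment communities and bacterial isolates from Icelandic stream sediments and Silwood Park soil were brought to carrying capacity in Luria–Bertani medium. They were then diluted 1:100 into 96-well plates with each chemical at 20 µM in 1% DMSO, and A600 was recorded every hour for 72 h. The area under each growth curve, integrated by spline, was averaged across three biological replicates. This figure, divided by the mean of the DMSO controls, gives relative growth (dAUC).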
On to `CNC(=O)CSP(=S)(OC)OC`, for which the relative growth was 0.985.

For the compound `N#CCNC(=O)c1cnccc1C(F)(F)F`, the relative growth is 1.03.

Consider `COP(=O)(OC)OC=C(Cl)Cl`, for which the relative growth was 0.895.

On to `CCc1cc(C)cc(CC)c1-c1c(OC(=O)C(C)(C)C)n2n(c1=O)CCOCC2`, for which the relative growth is 0.926.

Take `CCOc1ccc(C(C)(C)COCc2cccc(Oc3ccccc3)c2)cc1`: the relative growth was 0.909.

`COc1ncc(F)c2nc(S(=O)(=O)Nc3c(F)cccc3F)nn12`: the relative growth was 1.01.

`O=[N+]([O-])c1cc(C(F)(F)F)c(Cl)c([N+](=O)[O-])c1Nc1ncc(C(F)(F)F)cc1Cl`: the relative growth was 0.66 (active).

As to `COP(=S)(OC)Oc1ccc(SC)c(C)c1`, the relative growth was 0.975.

Take `CCCCCCCCCCCCNC(=N)N`: the relative growth was 0.00813 (active).

Take `CC(C)NC(=O)N1CC(=O)N(c2cc(Cl)cc(Cl)c2)C1=O`: the relative growth is 0.949.

As to `CCCCOC(=O)[C@H](C)Oc1ccc(Oc2ccc(C#N)cc2F)cc1`, the relative growth is 1.02.

For the compound `CCc1cccc(C)c1N(C(=O)CCl)[C@@H](C)COC`, the relative growth is 1.01.

As for `CC(C1CC1)C(O)(Cn1cncn1)c1ccc(Cl)cc1` (centres undefined), the relative growth was 0.901.

Take `CC(COc1ccc(Oc2ccccc2)cc1)Oc1ccccn1` (centres undefined): the relative growth was 1.03.

For the compound `CCNc1nc(Cl)nc(NC(C)C)n1`, the relative growth is 0.944.

In the case of `N#C/N=C1\SCCN1Cc1ccc(Cl)nc1`, the relative growth was 1.03.

In the case of `CCCC1COC(Cn2cncn2)(c2ccc(Cl)cc2Cl)O1` (centres undefined), the relative growth was 0.954.

`COc1cc(C)c(C(=O)c2c(OC)ccc(Br)c2C)c(OC)c1OC`: the relative growth was 1.01.

With `C/C(=N\C#N)N(C)Cc1ccc(Cl)nc1`, the relative growth was 0.963.

As for `CCCCN(CCCC)SN(C)C(=O)Oc1cccc2c1OC(C)(C)C2`, the relative growth is 0.949.

Take `N#Cc1c(Cl)c(Cl)c(Cl)c(C#N)c1Cl`: the relative growth was 1.04.

In the case of `Cc1nc(N(C)C)nc(OC(=O)N(C)C)c1C`, the relative growth was 0.948.

Turning to `CC(C)CC(C)c1sccc1NC(=O)c1cn(C)nc1C(F)(F)F` (centres undefined), the relative growth was 0.895.

With `Fc1ccc(Oc2ccnc3cc(Cl)cc(Cl)c23)cc1`, the relative growth is 1.03.

Turning to `CC1(C)C(C=C(Cl)Cl)C1C(=O)OCc1cccc(Oc2ccccc2)c1` (centres undefined), the relative growth was 0.985.

On to `Oc1ccccc1-c1ccccc1`, for which the relative growth was 0.977.

As to `CCC(C)c1ccccc1OC(=O)NC` (centres undefined), the relative growth was 1.02.

For `CN/C(=N\[N+](=O)[O-])NCc1cnc(Cl)s1`, the relative growth was 0.937.

Turning to `O=C(O)c1nc(Cl)ccc1Cl`, the relative growth is 0.949.

Take `CC1(C)[C@H](/C=C(\Cl)C(F)(F)F)[C@@H]1C(=O)OC(C#N)c1cccc(Oc2ccccc2)c1` (some centres undefined): the relative growth is 0.983.

Regarding `O=C(NC(=O)c1c(F)cccc1F)Nc1ccc(OC(F)(F)C(F)OC(F)(F)F)c(Cl)c1` (centres undefined), the relative growth is 0.988.

With `O=C1C=C(N(Cc2ccc(Cl)nc2)CC(F)F)CO1`, the relative growth was 0.95.

Regarding `O=C(O)COc1ccc(Cl)cc1Cl`, the relative growth was 1.01.

For `COc1ccc(C(=CC(=O)N2CCOCC2)c2ccc(Cl)cc2)cc1OC` (mixture of isomers), the relative growth is 0.994.

In the case of `CCN(CC)c1nc(C)cc(OP(=S)(OC)OC)n1`, the relative growth is 1.01.

As for `Oc1ccc(Cl)cc1Cc1cc(Cl)ccc1O`, the relative growth is 0.0645 (active).

`N#CC(CCc1ccc(Cl)cc1)(Cn1cncn1)c1ccccc1` (centres undefined): the relative growth was 0.902.

The test system of the next experiment is Pseudomonas 1 (Pseudomonas baetica). The description is as above. The conditions noted are these: 20 µM. An outline of the steps: as §1
With `CNC(=O)CSP(=S)(OC)OC`, the relative growth was 0.984.

In the case of `N#CCNC(=O)c1cnccc1C(F)(F)F`, the relative growth was 1.05.

`COP(=O)(OC)OC=C(Cl)Cl`: the relative growth was 1.08.

For `CCc1cc(C)cc(CC)c1-c1c(OC(=O)C(C)(C)C)n2n(c1=O)CCOCC2`, the relative growth is 1.1.

On to `CCOc1ccc(C(C)(C)COCc2cccc(Oc3ccccc3)c2)cc1`, for which the relative growth is 1.14.

In the case of `COc1ncc(F)c2nc(S(=O)(=O)Nc3c(F)cccc3F)nn12`, the relative growth is 1.05.

With `O=[N+]([O-])c1cc(C(F)(F)F)c(Cl)c([N+](=O)[O-])c1Nc1ncc(C(F)(F)F)cc1Cl`, the relative growth is 0.775.

With `COP(=S)(OC)Oc1ccc(SC)c(C)c1`, the relative growth was 0.988.

Consider `CCCCCCCCCCCCNC(=N)N`, for which the relative growth is 1.05.

Take `CC(C)NC(=O)N1CC(=O)N(c2cc(Cl)cc(Cl)c2)C1=O`: the relative growth is 0.913.

`CCCCOC(=O)[C@H](C)Oc1ccc(Oc2ccc(C#N)cc2F)cc1`: the relative growth is 0.985.

As to `CCc1cccc(C)c1N(C(=O)CCl)[C@@H](C)COC`, the relative growth is 1.09.

For `CC(C1CC1)C(O)(Cn1cncn1)c1ccc(Cl)cc1` (centres undefined), the relative growth is 0.624 (active).

Consider `CC(COc1ccc(Oc2ccccc2)cc1)Oc1ccccn1` (centres undefined), for which the relative growth is 1.02.

Consider `CCNc1nc(Cl)nc(NC(C)C)n1`, for which the relative growth is 0.917.

With `N#C/N=C1\SCCN1Cc1ccc(Cl)nc1`, the relative growth is 1.05.

As for `CCCC1COC(Cn2cncn2)(c2ccc(Cl)cc2Cl)O1` (centres undefined), the relative growth was 1.08.

In the case of `COc1cc(C)c(C(=O)c2c(OC)ccc(Br)c2C)c(OC)c1OC`, the relative growth is 0.978.

As to `C/C(=N\C#N)N(C)Cc1ccc(Cl)nc1`, the relative growth was 0.967.

For `CCCCN(CCCC)SN(C)C(=O)Oc1cccc2c1OC(C)(C)C2`, the relative growth is 0.618 (active).

Consider `N#Cc1c(Cl)c(Cl)c(Cl)c(C#N)c1Cl`, for which the relative growth is 0.975.

For the compound `Cc1nc(N(C)C)nc(OC(=O)N(C)C)c1C`, the relative growth was 1.

Regarding `CC(C)CC(C)c1sccc1NC(=O)c1cn(C)nc1C(F)(F)F` (centres undefined), the relative growth was 1.11.

Consider `Fc1ccc(Oc2ccnc3cc(Cl)cc(Cl)c23)cc1`, for which the relative growth was 1.07.

On to `CC1(C)C(C=C(Cl)Cl)C1C(=O)OCc1cccc(Oc2ccccc2)c1` (centres undefined), for which the relative growth was 1.13.

Turning to `Oc1ccccc1-c1ccccc1`, the relative growth is 1.03.

For `CCC(C)c1ccccc1OC(=O)NC` (centres undefined), the relative growth was 0.95.

As to `CN/C(=N\[N+](=O)[O-])NCc1cnc(Cl)s1`, the relative growth is 1.1.

For `O=C(O)c1nc(Cl)ccc1Cl`, the relative growth is 1.

Regarding `CC1(C)[C@H](/C=C(\Cl)C(F)(F)F)[C@@H]1C(=O)OC(C#N)c1cccc(Oc2ccccc2)c1` (some centres undefined), the relative growth is 1.07.

Regarding `O=C(NC(=O)c1c(F)cccc1F)Nc1ccc(OC(F)(F)C(F)OC(F)(F)F)c(Cl)c1` (centres undefined), the relative growth was 1.02.

On to `O=C1C=C(N(Cc2ccc(Cl)nc2)CC(F)F)CO1`, for which the relative growth is 1.15.

Turning to `O=C(O)COc1ccc(Cl)cc1Cl`, the relative growth is 0.923.

For the compound `COc1ccc(C(=CC(=O)N2CCOCC2)c2ccc(Cl)cc2)cc1OC` (mixture of isomers), the relative growth was 1.09.

For the compound `CCN(CC)c1nc(C)cc(OP(=S)(OC)OC)n1`, the relative growth was 1.

Take `Oc1ccc(Cl)cc1Cc1cc(Cl)ccc1O`: the relative growth is 0.805.

`N#CC(CCc1ccc(Cl)cc1)(Cn1cncn1)c1ccccc1` (centres undefined): the relative growth was 0.999.
